Calls of active or inactive are those of the source. The calls were made as follows: active = hit-call score of the fitted dose curve at least 0.9, where 1 is the maximum; inactive = score below 0.9.
Assays:
Conditions in all cases: mRNA level, 48 h; actives raise or lower the signal
[1] = read-out: catalase (CAT), CAT (gene 847); test: LTEA_HepaRG_CAT: Life Technologies and Expression Analysis (LTEA) Assay for catalase (CAT) using HepaRG (AID 2283452);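 as to AC50: TaqMan qRT-PCR signal normalized to ACTB GAPDH and POLR2A housekeeping genes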
In short: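 Expression of CAT was quantified by TaqMan qRT-PCR with ACTB/GAPDH/POLR2A normalization after 48 h chemical exposure of HepaRG. Eight-point half-log series, top 100 uM, in 0.5% DMSO; gain or loss fitted against vehicle.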

[2] = read-out: flavin-containing dimethylaniline monooxygenases 3 (FMO3), FMO3 (gene 2328); test: LTEA_HepaRG_FMO3: Life Technologies and Expression Analysis (LTEA) Assay for flavin-containing dimethylaniline monooxygenases 3 (FMO3) using HepaRG (AID 2283453);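 as to AC50: differentiated human HepaRG liver cells in serum-free induction medium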
In short: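 Eight-point concentration-response in serum-free HepaRG cultures (top 100 uM, 0.5% DMSO, 48 h). Read-out: FMO3 mRNA level normalized to three endogenous control genes, fitted bidirectionally versus vehicle.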

[3] = read-out: Cytochrome P450 (CYP1A1), CYP1A1 (gene 1543); test: LTEA_HepaRG_CYP1A1: Life Technologies and Expression Analysis (LTEA) Assay for Cytochrome P450 (CYP1A1) using HepaRG (AID 2283454)
In short: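 HepaRG, 48 h post-plating switched to serum-free induction medium; 8-pt conc-response (top 100 uM, half-log, 0.5% DMSO), duplicates, 48 h. Lysis in RLT, TaqMan qRT-PCR for CYP1A1; gain or loss vs DMSO.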

[4] = read-out: growth arrest and DNA damage 45 (GADD45A), GADD45A (gene 1647); test: LTEA_HepaRG_GADD45A: Life Technologies and Expression Analysis (LTEA) Assay for growth arrest and DNA damage 45 (GADD45A) using HepaRG (AID 2283458)
In short: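 HepaRG, 48 h exposure, 8 conc. (top 100 uM, half-log steps), 0.5% DMSO vehicle, duplicates. Read-out: qRT-PCR mRNA level, housekeeping-normalized (ACTB/GAPDH/POLR2A). Curves fit bidirectionally vs DMSO baseline.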

[5] = read-out: Forkhead box O3 (FOXO3), FOXO3 (gene 2309); test: LTEA_HepaRG_FOXO3: Life Technologies and Expression Analysis (LTEA) Assay for Forkhead box O3 (FOXO3) using HepaRG (AID 2283459)
In short: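 FOXO3 transcript measured by qRT-PCR (normalized to ACTB, GAPDH, POLR2A) after 48 h exposure of HepaRG cells in serum-free induction medium. Duplicates, eight half-log concentrations up to 100 uM, 0.5% DMSO; gain or loss fitted against DMSO.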

[6] = read-out: ABC Transporter (ABCB1), ABCB1 (gene 5243); test: LTEA_HepaRG_ABCB1: Life Technologies and Expression Analysis (LTEA) Assay for ABC Transporter (ABCB1) using HepaRG (AID 2283460)
In short: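 ABCB1 transcript level measured by TaqMan qRT-PCR against three housekeeping genes after 48 h chemical exposure of differentiated HepaRG cells. Top concentration 100 uM, half-log steps, eight points, 0.5% DMSO vehicle; bidirectional fit relative to DMSO.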

[7] = read-out: growth arrest and DNA damage 45 (GADD45B), GADD45B (gene 4616); test: LTEA_HepaRG_GADD45B: Life Technologies and Expression Analysis (LTEA) Assay for growth arrest and DNA damage 45 (GADD45B) using HepaRG (AID 2283461)
In short: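 HepaRG, ~100,000 cells/well, 48 h plating; serum-free induction medium; cpd 100 uM top, half-log x8, 0.5% DMSO, duplicate, 48 h; lysis in RLT, RNA isolation, qRT-PCR; norm ACTB/GAPDH/POLR2A; bidirectional fit vs DMSO.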

[8] = read-out: ABC Transporter (ABCC3), ABCC3 (gene 8714); test: LTEA_HepaRG_ABCC3: Life Technologies and Expression Analysis (LTEA) Assay for ABC Transporter (ABCC3) using HepaRG (AID 2283462)
In short: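 Human HepaRG, 48 h dosing, 8-pt half-log series from 100 uM, 0.5% DMSO vehicle, duplicates. ABCC3 mRNA by TaqMan qRT-PCR, housekeeping-normalized; bidirectional curve fit vs DMSO.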

[9] = read-out: ABC Transporter (ABCB11), ABCB11 (gene 8647); test: LTEA_HepaRG_ABCB11: Life Technologies and Expression Analysis (LTEA) Assay for ABC Transporter (ABCB11) using HepaRG (AID 2283463)
In short: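 ABCB11 transcript levels quantified by TaqMan qRT-PCR against three housekeeping genes after 48 h chemical exposure of HepaRG cultures. Concentrations up to 100 uM in half-log steps, 0.5% DMSO vehicle; both induction and suppression scored.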

[10] = read-out: ABC Transporter (ABCC2), ABCC2 (gene 1244); test: LTEA_HepaRG_ABCC2: Life Technologies and Expression Analysis (LTEA) Assay for ABC Transporter (ABCC2) using HepaRG (AID 2283464)
In short: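 HepaRG, 48 h post-plating; serum-free induction medium; cpd 8-pt, 100 uM top, half-log, 0.5% DMSO, duplicate, 48 h. Readout: ABCC2 mRNA by qRT-PCR, norm. ACTB/GAPDH/POLR2A. Bidirectional fit vs DMSO baseline.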

[11] = read-out: Broad substrate specificity ATP-binding cassette transporter ABCG2 (Homo sapiens) (UniProt Q9UNQ0); test: LTEA_HepaRG_ABCG2: Life Technologies and Expression Analysis (LTEA) Assay for ABC Transporter (ABCG2) using HepaRG (AID 2283465)
In short: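 ABCG2 transcript was quantified by TaqMan qRT-PCR against three housekeeping genes in HepaRG cells. Cells were treated in duplicate for 48 h across an 8-point half-log series up to 100 uM, with 0.5% DMSO vehicle. Gain or loss versus DMSO was fit.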

[12] = read-out: ATP-citrate lyase (ACLY), ACLY (gene 47); test: LTEA_HepaRG_ACLY: Life Technologies and Expression Analysis (LTEA) Assay for ATP-citrate lyase (ACLY) using HepaRG (AID 2283466)
In short: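 ACLY mRNA quantified by qRT-PCR on Fluidigm arrays against three housekeeping genes, after 48 h chemical treatment of HepaRG cells (top concentration 100 uM, half-log steps, 0.5% DMSO vehicle). Up- or down-regulation fitted relative to DMSO.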

[13] = read-out: Peroxisomal acyl-coenzyme A oxidase 1 (ACOX1) gene, ACOX1 (gene 51); test: LTEA_HepaRG_ACOX1: Life Technologies and Expression Analysis (LTEA) Assay for Peroxisomal acyl-coenzyme A oxidase 1 (ACOX1) gene using HepaRG (AID 2283467)
In short: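 ACOX1 transcript levels were quantified by TaqMan qRT-PCR against three housekeeping genes after 48 h chemical exposure of differentiated human HepaRG cells. Exposure used eight half-log steps topping at 100 uM, 0.5% DMSO vehicle, in duplicate. Bidirectional curve fits were made relative to DMSO.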

[14] = read-out: Alkaline Phosphatase, Placental (ALPP) gene, ALPP (gene 250); test: LTEA_HepaRG_ALPP: Life Technologies and Expression Analysis (LTEA) Assay for Alkaline Phosphatase, Placental (ALPP) gene using HepaRG (AID 2283468);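 as to AC50: differentiated human HepaRG liver cells in serum-free induction medium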
In short: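 HepaRG, 48 h plating then 48 h dosing, serum-free induction medium, 0.5% DMSO. 8 conc, half-log, max 100 uM, duplicates. Endpoint: ALPP transcript by qRT-PCR, housekeeping-normalized; gain or loss fitted vs DMSO.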

[15] = read-out: Bcl-2 (BAD) gene, BAD (gene 572); test: LTEA_HepaRG_BAD: Life Technologies and Expression Analysis (LTEA) Assay for Bcl-2 (BAD) gene using HepaRG (AID 2283469)
In short: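 Read-out: qRT-PCR of BAD mRNA, normalized to three housekeeping genes. Human HepaRG cultures got 48 h chemical exposure in 0.5% DMSO, duplicate eight-point half-log series topping at 100 uM. Gain or loss of signal fitted versus DMSO vehicle.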

[16] = read-out: Bcl-2 (BAX) gene, BAX (gene 581); test: LTEA_HepaRG_BAX: Life Technologies and Expression Analysis (LTEA) Assay for Bcl-2 (BAX) gene using HepaRG (AID 2283470)
In short: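 qRT-PCR read-out of BAX mRNA, normalized to three housekeeping genes, after 48 h chemical exposure of human HepaRG cells in serum-free induction medium; eight-point half-log series, top 100 uM, 0.5% DMSO vehicle; bidirectional fit versus DMSO.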

[17] = read-out: adenosine kinase (ADK) gene, ADK (gene 132); test: LTEA_HepaRG_ADK: Life Technologies and Expression Analysis (LTEA) Assay for adenosine kinase (ADK) gene using HepaRG (AID 2283471)
In short: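 ADK expression quantified by qRT-PCR, normalised to three housekeeping genes, after 48 h exposure of HepaRG cells to eight concentrations (top 100 uM, half-log steps, duplicate, 0.5% DMSO). Up- or down-regulation fitted relative to vehicle.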

[18] = read-out: CFLAR gene, CFLAR (gene 8837); test: LTEA_HepaRG_CFLAR: Life Technologies and Expression Analysis (LTEA) Assay for CFLAR gene using HepaRG (AID 2283455)
In short: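 Transcript level by qRT-PCR (normalized to ACTB, GAPDH and POLR2A) after 48 h chemical exposure of HepaRG cells, top concentration 100 uM with half-log steps, 0.5% DMSO vehicle, duplicates; fitted bidirectionally against DMSO baseline.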

[19] = read-out: Forkhead box O1 (FOXO1), FOXO1 (gene 2308); test: LTEA_HepaRG_FOXO1: Life Technologies and Expression Analysis (LTEA) Assay for Forkhead box O1 (FOXO1) using HepaRG (AID 2283456)
In short: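 FOXO1 transcript quantified by qRT-PCR after 48 h chemical exposure (top 100 uM, half-log steps, 0.5% DMSO) of HepaRG cells, housekeeping-normalized (ACTB/GAPDH/POLR2A). Changes fitted in both directions relative to vehicle.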

Measured: AC50

Broad substrate specificity ATP-binding cassette transporter ABCG2 (Homo sapiens), sequence (Q9UNQ0 whole entry, looked up): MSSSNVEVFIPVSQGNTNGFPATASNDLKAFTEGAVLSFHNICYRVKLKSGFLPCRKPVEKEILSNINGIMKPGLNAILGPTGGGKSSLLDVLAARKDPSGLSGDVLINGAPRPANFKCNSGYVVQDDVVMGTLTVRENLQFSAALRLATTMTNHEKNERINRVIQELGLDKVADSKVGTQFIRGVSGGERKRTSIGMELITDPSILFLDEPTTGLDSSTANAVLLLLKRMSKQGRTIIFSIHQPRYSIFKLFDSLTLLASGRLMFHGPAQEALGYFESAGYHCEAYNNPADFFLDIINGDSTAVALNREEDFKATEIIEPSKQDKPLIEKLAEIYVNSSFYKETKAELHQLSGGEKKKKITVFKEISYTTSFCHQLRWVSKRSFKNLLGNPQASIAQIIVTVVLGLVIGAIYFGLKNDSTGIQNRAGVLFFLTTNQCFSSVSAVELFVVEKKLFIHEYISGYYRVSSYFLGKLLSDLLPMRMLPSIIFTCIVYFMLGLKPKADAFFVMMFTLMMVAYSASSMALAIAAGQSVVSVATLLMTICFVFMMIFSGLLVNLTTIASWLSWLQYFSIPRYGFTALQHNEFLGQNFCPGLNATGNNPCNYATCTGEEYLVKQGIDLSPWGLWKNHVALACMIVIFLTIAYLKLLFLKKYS

CCCCCCCCOC(=O)c1ccc(C(=O)OCCCCCCCC)c(C(=O)OCCCCCCCC)c1
active: [3] 50.5 µM
not listed: [18] | [19]
inactive: all other assays above

Clc1ccc(C(c2ccc(Cl)cc2)C(Cl)Cl)cc1
active: [6] 31.6 µM | [9] 81.8 µM | [10] 19.3 µM | [14] 50 µM
not listed: [3]
inactive: all other assays above

N#CC(Br)(Br)C(N)=O
not listed: [3] | [18] | [19]
inactive: all other assays above

CC(C)(C)OOC(C)(C)CCC(C)(C)OOC(C)(C)C
not listed: [3] | [19]
inactive: all other assays above

Clc1ccc(Cl)c(Cl)c1
active: [18] 50 µM | [4] 9.92 µM | [9] 50 µM | [14] 9.92 µM
not listed: [3] | [19]
inactive: all other assays above

CCCSC(=O)N(CCC)CCC
not listed: [3] | [18] | [19]
inactive: all other assays above

CCC12COCN1COC2
not listed: [3] | [18]
inactive: all other assays above

Nc1ccc(Cc2ccc(N)cc2)cc1
not listed: [3] | [18]
inactive: all other assays above

O=Cc1ccco1
not listed: [3] | [19]
inactive: all other assays above

CN(C)c1ccccc1
not listed: [3] | [18] | [19]
inactive: all other assays above

CN(C)[C@@H]1C(=O)C(C(N)=O)=C(O)[C@@]2(O)C(=O)C3=C(O)c4c(O)cccc4[C@@](C)(O)[C@H]3C[C@@H]12
not listed: [3] | [18] | [19]
inactive: all other assays above

c1ccc2c(c1)-c1cccc3cccc-2c13
not listed: [3] | [18]
inactive: all other assays above

O=C1CCCO1
active: [4] 50 µM | [6] 9.92 µM | [17] 50 µM
not listed: [3] | [18] | [19]
inactive: all other assays above

COC(=O)c1ccccc1N
not listed: [3] | [18]
inactive: all other assays above

COc1cc(C=O)cc2c1[C@H](COC(N)=O)[C@]1(OC(C)=O)ON2C[C@H]2[C@@H]1N2C(C)=O
inactive: [10] | [11] | [12] | [14] | [16]
active: [1] 0.412 µM | [2] 76.5 µM | [4] 0.579 µM | [5] 3.8 µM | [6] 24.3 µM | [7] 92.3 µM | [8] 9.99 µM | [9] 0.38 µM | [13] 94.2 µM | [15] 89.3 µM | [17] 24.6 µM

— PubChem BioAssay (EPA / NIEHS)
